Results on 7 compounds are retold here after PubChem BioAssay (NCI).

SMILES strings stand for the structures. About 83,000 compounds went through this panel and 20% of them were active in at least one assay; those are over-represented in the sample as a whole.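 A percent growth of 40 corresponds to 60% growth inhibition; 0 means no net growth; -100 means all cells died. Active threshold: below 10.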 Values without a mark were called inactive. Calls of active or inactive are those of the source.

Common to all, as to test: NCI-60 one-dose screen, 48 h (100 = growth as untreated, 0 = no growth, -100 = all killed)
The test system of one assay is SR leukemia. Conditions: 10 µM unless noted.
The subject of another assay is RPMI-8226 leukemia. Conditions: 10 µM unless noted.
The next assay deals with OVCAR-8 ovarian. To be noted: 10 µM unless noted.
The next assay concerns OVCAR-4 ovarian. To be noted: 10 µM.
For a further assay, the system named is SK-OV-3 ovarian. Conditions: 10 µM unless noted.
The next assay deals with IGROV1 ovarian. Conditions: 10 µM unless noted.
For the next assay, the system named is OVCAR-3 ovarian. To be noted: 10 µM unless noted.
Another assay concerns HS 578T breast. Conditions: 10 µM unless noted.
In the next assay the test system is NCI/ADR-RES ovarian. Conditions: 10 µM unless noted.
Another assay has as its system T-47D breast. To be noted: 10 µM unless noted.
For the next assay, the system named is MDA-MB-435 melanoma. To be noted: 10 µM unless noted.
The next assay deals with SW-620 colon. Conditions: 10 µM unless noted.
In a further assay the test system is MCF7 breast. Conditions: 10 µM unless noted.
The next assay concerns HCT-116 colon. Conditions: 10 µM unless noted.
The subject of the next assay is HCC-2998 colon. Conditions: 10 µM unless noted.
The test system of another assay is KM12 colon. Conditions: 10 µM unless noted.
A further assay relates to BT-549 breast. Conditions: 10 µM unless noted.
The subject of the next assay is OVCAR-5 ovarian. To be noted: 10 µM unless noted.

For the compound `COc1ccc2c(c1)C(C)Cc1c(Cl)nc(C)nc1N2C` (configuration not stated), the growth was 14.6% in the assay with SR leukemia; 29.4% in the assay on RPMI-8226 leukemia; 24.2% in the assay with OVCAR-8 ovarian; 54.9% in the assay with OVCAR-4 ovarian; 19.1% in the assay on SK-OV-3 ovarian; 55.7% with IGROV1 ovarian. Also, the growth in the assay with OVCAR-3 ovarian was 6.18% (active); with HS 578T breast it was 27.3%; in the assay with NCI/ADR-RES ovarian it was 4.74% (active); in the assay with T-47D breast, 39.6%; in the assay on MDA-MB-435 melanoma, -20.5% (active); in the assay on SW-620 colon it was 24.8%. Further, the growth is 19.7% in the assay on MCF7 breast, 12.2% in the assay with HCT-116 colon, 30.3% in the assay with HCC-2998 colon and 21% with KM12 colon.
Turning to `CN(C)c1cc(NN=C(c2ccc(O)cc2)c2ccc(O)cc2)c([N+](=O)[O-])cc1[N+](=O)[O-]`, the growth with SR leukemia is 92.2%; in the assay with RPMI-8226 leukemia, 131%; in the assay on OVCAR-8 ovarian, 8.9% (active); with OVCAR-4 ovarian, 97%; in the assay with SK-OV-3 ovarian it was 96.5%; with OVCAR-3 ovarian it was 95.5%. In addition, the growth in the assay on HS 578T breast is 102%; in the assay on NCI/ADR-RES ovarian, 44.2%; in the assay on T-47D breast, 19.1%; with BT-549 breast, 115%; with MDA-MB-435 melanoma, 84.9%; in the assay on SW-620 colon, 108%. For the same compound, the growth with MCF7 breast was 27.2%; in the assay with HCT-116 colon, 33.2%; in the assay on HCC-2998 colon it was 59.1%; in the assay with KM12 colon, 92%.
For the compound `COc1ccccc1S(=O)Nc1ccccc1` (configuration not stated), the growth with SR leukemia was 82.7%; in the assay on RPMI-8226 leukemia, 99.9%; with OVCAR-8 ovarian, 94.2%; with OVCAR-4 ovarian it was 110%; in the assay on SK-OV-3 ovarian, 105%; in the assay with IGROV1 ovarian it was 107%. Moreover, the growth with OVCAR-3 ovarian was 107%; in the assay on HS 578T breast, 82%; with NCI/ADR-RES ovarian, 105%; in the assay on T-47D breast, 107%; in the assay on BT-549 breast it was 108%; with MDA-MB-435 melanoma it was 97.6%. Also, the growth is 72% in the assay with SW-620 colon; 95.1% with MCF7 breast; 115% in the assay on HCT-116 colon; 107% with HCC-2998 colon; 106% in the assay on KM12 colon.
`C[C@H]1[C@H](C)CC[C@]2(C(=O)N3CCN(C)CC3)CC[C@]3(C)C(=CC[C@@H]4[C@@]5(C)C/C(=C/c6ccco6)C(=O)C(C)(C)[C@@H]5CC[C@]43C)[C@H]12`: the growth in the assay with SR leukemia is 32% [100 µM]; in the assay on RPMI-8226 leukemia, 19.5% [100 µM]; with OVCAR-8 ovarian it was 25.4% [100 µM]; in the assay with OVCAR-5 ovarian, 63.5% [100 µM]; in the assay on SK-OV-3 ovarian, 59.3% [100 µM]; in the assay with OVCAR-3 ovarian it was 40.1% [100 µM]. Further, the growth in the assay on HS 578T breast is 53.2% [100 µM]; in the assay on NCI/ADR-RES ovarian, 37.9% [100 µM]; with T-47D breast, 20.3% [100 µM]; with BT-549 breast, 50.8% [100 µM]; in the assay with MDA-MB-435 melanoma it was 42.6% [100 µM]; with SW-620 colon, 39.9% [100 µM]. For the same compound, the growth was 23.9% [100 µM] in the assay with MCF7 breast, 19% [100 µM] in the assay on HCT-116 colon, 38.2% [100 µM] in the assay with HCC-2998 colon and 35.7% [100 µM] in the assay on KM12 colon.
As for `C1=C[C@H]2O[C@@H]1c1ccc3[nH]ccc3c12`, the growth with SR leukemia is 84.6%; with RPMI-8226 leukemia, 93.8%; in the assay on OVCAR-8 ovarian, 104%; in the assay on OVCAR-4 ovarian, 115%; in the assay with SK-OV-3 ovarian, 98.7%; with OVCAR-3 ovarian it was 110%. Moreover, the growth in the assay with HS 578T breast is 119%; in the assay on NCI/ADR-RES ovarian, 63.7%; in the assay on T-47D breast, 110%; with BT-549 breast, 108%; in the assay with MDA-MB-435 melanoma it was 0.425% (active); with SW-620 colon, 73.4%. Also, the growth is 96.1% in the assay with MCF7 breast, 97.9% in the assay with HCT-116 colon, 86.7% in the assay with HCC-2998 colon and 79.5% with KM12 colon.
On to `CC1Cc2c(Cl)ncnc2N(C)c2ccc(O)cc21` (configuration not stated), for which the growth with SR leukemia is 90.3%; in the assay with RPMI-8226 leukemia, 68.5%; in the assay on OVCAR-8 ovarian it was 29.7%; in the assay on OVCAR-4 ovarian, 27%; in the assay with SK-OV-3 ovarian, 31.7%; in the assay on IGROV1 ovarian, 103%. The growth in the assay on OVCAR-3 ovarian was 50.8%; in the assay on HS 578T breast it was 28.8%; in the assay on NCI/ADR-RES ovarian, 17.3%; in the assay on T-47D breast it was 81.7%; with MDA-MB-435 melanoma it was 30.5%; in the assay with SW-620 colon, 38.1%. The growth is 55.1% with MCF7 breast, 65.6% in the assay on HCT-116 colon, 59.4% in the assay on HCC-2998 colon and 10.4% in the assay on KM12 colon.
`O=C(OCc1ccc2c(Cl)cc(Cl)c(O)c2n1)N1CCNCC1`: the growth with SR leukemia is 14.5%; with RPMI-8226 leukemia, 44.2%; in the assay with OVCAR-8 ovarian, 28.7%; in the assay on OVCAR-4 ovarian it was 23.4%; with SK-OV-3 ovarian it was 40.9%; with OVCAR-3 ovarian, 33.8%. Besides, the growth was 53.4% in the assay with HS 578T breast; 9.22% (active) with NCI/ADR-RES ovarian; 29.9% with T-47D breast; 48.9% in the assay with MDA-MB-435 melanoma; 26.2% in the assay on SW-620 colon; 34.6% with MCF7 breast. In addition, the growth in the assay with HCT-116 colon is 27.5%; with HCC-2998 colon, 60.2%; in the assay with KM12 colon, 31.5%.
